This is an account of results in PubChem BioAssay (NCI).

The panel holds about 83,000 compounds, 20% with a hit somewhere; the sample as a whole holds those more often.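 The test compound was applied at a single concentration to cells in 96-well plates for 48 hours, and percent growth was recorded.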 Values without a mark were called inactive. Calls of active or inactive are those of the source. Rule for the calls: active = growth percent below 10; inactive = the rest.

The subject of one experiment is CCRF-CEM leukemia. The experiment is described as follows: NCI-60 one-dose screen, 48 h (100 = growth as untreated, 0 = no growth, -100 = all killed). To be noted: 10 µM.
As for `Nc1ccc(S(=O)(=O)c2ccc(NO)cc2)cc1`, the growth was 91.8%.
In the case of `COc1cc(NC(C)CCCN)c2nccc(C)c2c1OC` (stereo not given), the growth was 64.8%.
In the case of `CCCC(=O)NNc1[nH]c(-c2cc(OC)c(OC)c(OC)c2)cc1C(=O)OCC`, the growth is 9.44% (active).
For the compound `CC(C)OC(=O)c1ccc2n1CCCc1cnc(Nc3ccccc3)nc1-2`, the growth was 72.3%.
With `COC(=O)c1ccc2[nH]c(O)c(C(=Nc3ccc(N(C)C(=O)CN4CCN(C)CC4)cc3)c3ccc(OC)cc3)c2c1`, the growth was 6.43% (active).
Take `CC(=O)c1cc(Nc2cc(C)nc(N)n2)cc(C(C)=O)c1`: the growth was 86.9%.
For `CCOC(=O)C1=C(C(F)(F)F)NC(=S)NC1CN1C(=O)c2ccccc2C1=O` (stereo not given), the growth is 40.7%.
Consider `CC(C)OC(=O)[C@H](C)N[P@@](=O)(OC[C@@]1(C)O[C@@H](n2cc(F)c(N)nc2=O)C[C@@H]1O[P@](=O)(N[C@@H](C)C(=O)OC(C)C)Oc1ccccc1)Oc1ccccc1`, for which the growth was 61.4%.
As for `COc1ccc(Cn2cc3c(c2-c2ccccc2)CCc2cnoc2-3)cc1OC`, the growth was 17.1%.
For the compound `CC1C(=O)CCCC1=O`, the growth was 92.1%.
For the compound `Brc1ccc(-c2nc3ccccc3s2)cc1`, the growth is 95.5%.
Turning to `O=C(Nc1cccc(Cn2c(=O)[nH]c3ccc(Oc4ncccn4)cc3c2=O)c1)c1ccc(Cl)cc1`, the growth was 47%.
For `Cc1ccc(S(=O)(=O)Nc2cccc(Cn3c(=O)[nH]c4ccc(Oc5ncccn5)cc4c3=O)c2)cc1`, the growth was 65.9%.
With `CC1(C)Oc2cc3oc(=O)ccc3cc2C[C@@H]1OCCOS(=O)(=O)c1ccc(C#N)cc1`, the growth was 98.6%.
The same measure, in the same setting: the result for `COC1NC(Cl)=C(C#N)C(C#N)(C#N)C1(C)C` (stereo not given) reads 109%.
Consider `COc1ccccc1C(=O)Nc1cccc(-c2cc(=O)c3c(OC)c(OC)c(OC)cc3o2)c1`, for which the growth is 16%.
As for `C=C(NC(=O)[C@H](C(C)C)N(C)c1cccc2[nH]ccc12)C(=O)OC`, the growth is 87.1%.
`Cc1nc2c(nnn2-c2ccccc2)c2nc(-c3ccccc3)oc(=O)c12`: the growth is 111%.
Consider `CCCCCCCCCC[N+](C)(C)C`, for which the growth is -18.8% (active).
Still for that read-out and setting: the result for `CCOC(=O)c1ccc2n1CCCc1cnc(NC(C)=O)nc1-2` reads 93.9%; that for `O=S(=O)(O)c1ccc2c(c1)Sc1cc(S(=O)(=O)O)ccc1O2`, 107%; that for `COc1cc(/C=C/C(=O)c2ccc(F)cc2)ccc1OCCCCOc1cc2c(cc1OC)C(=O)N1CCCC1C=N2` (stereo not given), -30.3% (active).
With `COC(=O)C(C)[C@H]1CC[C@@H]2[C@]1(C)CC=C1[C@]23C=C[C@]2(C[C@@H](OC(C)=O)CC[C@]12C)C(C(=O)OC)C3C(=O)OC` (stereo not given in full), the growth is 74.4%.
For `COc1ccc2cnc(N)c(C#Cc3cc(C(=O)Nc4ccc(CN5CCN(C)CC5)c(C(F)(F)F)c4)cnc3C)c2c1`, the growth was 18.7%.
On the same count and under the same terms, next, `COc1cccc2c1nc1cccc(OC)c1[n+]2[O-]`: 3.09% (active); `O=C1/C(=N\c2cc(=O)[nH]n2S(=O)(=O)c2ccccc2)Nc2ccccc21`: 98.4%; `c1ccc(Nc2ccccn2)cc1`: 85%.
On to `COc1ccc(OC)c(Cn2cc3c(c2)-c2oncc2CC3)c1`, for which the growth is 16%.
In the case of `O=C1C(=O)c2ccccc2C(O)=C1CCCc1ccc(C2CCCC2)cc1`, the growth is 24.4%.
Same read-out and setting: next, `CCCOC(=O)c1c(C)n(C)c2scc[n+]12`: -67.1% (active); `COc1cc(-c2nc3c(c(C)nc4c3nnn4-c3ccccc3)c(=O)o2)cc(OC)c1OC`: 96.2%; `COC(=O)Nc1nc2ccc(C(=O)c3ccccc3N(C)C3COC3)cc2[nH]1`: 8.11% (active).
For the compound `COc1cc(Cn2ccc3c2-c2oncc2CC3)cc(OC)c1`, the growth was 30.1%.
`c1ccc(Nc2ncc3c(n2)-c2cccn2CC3)cc1`: the growth was 102%.
On the same count and under the same terms, next, `N=c1c2c(=O)n3c(nc2nc2sc4ccc(Cl)cc4n12)-c1ccccc1Sc1ccccc1-3`: 12.5%; `NC(=O)CC(NC(=O)COc1ccc(Cl)cc1Cl)C(=O)O` (stereo not given): 105%.
Still for that read-out and setting: the result for `C=C(C)[C@@H]1CC[C@]2(COC(=O)c3ccccc3C(=O)O)CC[C@]3(C)[C@H](CC[C@@H]4[C@@]5(C)CCCNC(C)(C)[C@@H]5CC[C@]43C)[C@@H]12` reads 28.8%; that for `C/C=C(/C)C(=O)OC1C=C(CO)C(=O)C(OC(=O)/C(C)=C\C)C1C(C)C` (stereo not given), -3.36% (active).
In the case of `CC(=O)OC1CC2C3CCC4C[C@@H](NC(=O)C=C(C)C)CC[C@]4(C)C3CC[C@]2(C)[C@H]1C(C)N(C)C` (stereo not given in full), the growth was 0.674% (active).
Regarding `CC(=O)/C(=C/c1ccc(-c2ccccc2)cc1)C(=O)c1ccccc1`, the growth is 38.6%.

The test system of the next experiment is MOLT-4 leukemia. Described as above. To be noted: 10 µM unless noted.
On to `Nc1ccc(S(=O)(=O)c2ccc(NO)cc2)cc1`, for which the growth is 95.9%.
Same read-out and setting: the result for `COc1cc(NC(C)CCCN)c2nccc(C)c2c1OC` (stereo not given) reads 73.1%.
Same read-out and setting: the result for `CCCC(=O)NNc1[nH]c(-c2cc(OC)c(OC)c(OC)c2)cc1C(=O)OCC` reads 1.13% (active); that for `CC(C)OC(=O)c1ccc2n1CCCc1cnc(Nc3ccccc3)nc1-2`, 73.8%.
`COC(=O)c1ccc2[nH]c(O)c(C(=Nc3ccc(N(C)C(=O)CN4CCN(C)CC4)cc3)c3ccc(OC)cc3)c2c1`: the growth is 2.57% (active).
In the case of `CC(=O)c1cc(Nc2cc(C)nc(N)n2)cc(C(C)=O)c1`, the growth is 91.2%.
Turning to `CCOC(=O)C1=C(C(F)(F)F)NC(=S)NC1CN1C(=O)c2ccccc2C1=O` (stereo not given), the growth is 93.7%.
On the same count and under the same terms, the result for `CC(C)OC(=O)[C@H](C)N[P@@](=O)(OC[C@@]1(C)O[C@@H](n2cc(F)c(N)nc2=O)C[C@@H]1O[P@](=O)(N[C@@H](C)C(=O)OC(C)C)Oc1ccccc1)Oc1ccccc1` reads 67.5%; that for `COc1ccc(Cn2cc3c(c2-c2ccccc2)CCc2cnoc2-3)cc1OC`, 35.9%; that for `CC1C(=O)CCCC1=O`, 95.1%.
With `Brc1ccc(-c2nc3ccccc3s2)cc1`, the growth was 88.1%.
With `O=C(Nc1cccc(Cn2c(=O)[nH]c3ccc(Oc4ncccn4)cc3c2=O)c1)c1ccc(Cl)cc1`, the growth is 22.5%.
As for `Cc1ccc(S(=O)(=O)Nc2cccc(Cn3c(=O)[nH]c4ccc(Oc5ncccn5)cc4c3=O)c2)cc1`, the growth is 64.5%.
Take `CC1(C)Oc2cc3oc(=O)ccc3cc2C[C@@H]1OCCOS(=O)(=O)c1ccc(C#N)cc1`: the growth is 92%.
On to `COC1NC(Cl)=C(C#N)C(C#N)(C#N)C1(C)C` (stereo not given), for which the growth is 89.2%.
For `COc1ccccc1C(=O)Nc1cccc(-c2cc(=O)c3c(OC)c(OC)c(OC)cc3o2)c1`, the growth is 28.8%.
Turning to `C=C(NC(=O)[C@H](C(C)C)N(C)c1cccc2[nH]ccc12)C(=O)OC`, the growth is 107%.
On the same count and under the same terms, the result for `Cc1nc2c(nnn2-c2ccccc2)c2nc(-c3ccccc3)oc(=O)c12` reads 112%; that for `CCCCCCCCCC[N+](C)(C)C`, -0.229% (active); that for `CCOC(=O)c1ccc2n1CCCc1cnc(NC(C)=O)nc1-2`, 108%.
Take `O=S(=O)(O)c1ccc2c(c1)Sc1cc(S(=O)(=O)O)ccc1O2`: the growth is 115%.
Same read-out and setting: the result for `COc1cc(/C=C/C(=O)c2ccc(F)cc2)ccc1OCCCCOc1cc2c(cc1OC)C(=O)N1CCCC1C=N2` (stereo not given) reads -19.4% (active); that for `COC(=O)C(C)[C@H]1CC[C@@H]2[C@]1(C)CC=C1[C@]23C=C[C@]2(C[C@@H](OC(C)=O)CC[C@]12C)C(C(=O)OC)C3C(=O)OC` (stereo not given in full), 46.7%.
With `COc1ccc2cnc(N)c(C#Cc3cc(C(=O)Nc4ccc(CN5CCN(C)CC5)c(C(F)(F)F)c4)cnc3C)c2c1`, the growth was 23.7%.
With `COc1cccc2c1nc1cccc(OC)c1[n+]2[O-]`, the growth was -1.14% (active).
On the same count and under the same terms, next, `O=C1/C(=N\c2cc(=O)[nH]n2S(=O)(=O)c2ccccc2)Nc2ccccc21`: 102%; `c1ccc(Nc2ccccn2)cc1`: 84%; `COc1ccc(OC)c(Cn2cc3c(c2)-c2oncc2CC3)c1`: 28.7%.
As for `O=C1C(=O)c2ccccc2C(O)=C1CCCc1ccc(C2CCCC2)cc1`, the growth was 14.1%.
For the compound `CCCOC(=O)c1c(C)n(C)c2scc[n+]12`, the growth is -44.4% (active).
For `COc1cc(-c2nc3c(c(C)nc4c3nnn4-c3ccccc3)c(=O)o2)cc(OC)c1OC`, the growth was 102%.
Consider `COC(=O)Nc1nc2ccc(C(=O)c3ccccc3N(C)C3COC3)cc2[nH]1`, for which the growth was 30.3%.
Consider `COc1cc(Cn2ccc3c2-c2oncc2CC3)cc(OC)c1`, for which the growth was 38.4%.
In the case of `c1ccc(Nc2ncc3c(n2)-c2cccn2CC3)cc1`, the growth was 99.4%.
With `N=c1c2c(=O)n3c(nc2nc2sc4ccc(Cl)cc4n12)-c1ccccc1Sc1ccccc1-3`, the growth was 8.17% (active).
Take `NC(=O)CC(NC(=O)COc1ccc(Cl)cc1Cl)C(=O)O` (stereo not given): the growth was 104%.
Regarding `C=C(C)[C@@H]1CC[C@]2(COC(=O)c3ccccc3C(=O)O)CC[C@]3(C)[C@H](CC[C@@H]4[C@@]5(C)CCCNC(C)(C)[C@@H]5CC[C@]43C)[C@@H]12`, the growth is -7.13% (active).
As for `C/C=C(/C)C(=O)OC1C=C(CO)C(=O)C(OC(=O)/C(C)=C\C)C1C(C)C` (stereo not given), the growth is -16.8% (active).
For the compound `CC(=O)OC1CC2C3CCC4C[C@@H](NC(=O)C=C(C)C)CC[C@]4(C)C3CC[C@]2(C)[C@H]1C(C)N(C)C` (stereo not given in full), the growth is -31.9% (active).
`CC(=O)/C(=C/c1ccc(-c2ccccc2)cc1)C(=O)c1ccccc1`: the growth is 5.31% (active).
